# Inconclusive results are not listed. Entries that show only a call come without a potency. A number with no mark means an inactive call. Active and inactive are the calls of the source. The call rests on the fitted dose curve; in most records, active means well fitted cell-killing curve with a large enough effect; inconclusive means small, poorly fitted or top-dose-only effect, or effect the other way; inactive means flat fitted curve, though single readings scatter. Where a SMILES comes first, the peptide text is derived from it.
# Test system: Tov-21-G
# Assay: Primary qHTS to identify gynecologic anti-cancer compounds using libraries of approved drugs and bioactive compounds (AID 1345084); further: nearly all actives have a fitted effect of over 55% in size
# Details: Gynecologic cancer cell panel viability, ATPlite luminescence, 48 h; series mostly up to 57.5 µM
# How it was run: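 Measured: luminescence after ATPlite addition (15 min, RT). Exposure: 48 h, 37 C, 5% CO2.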
SMILES,Potency,"activity change, negative = cytotoxicity"
Nc1nc(CC(=O)Nc2ccc(CCNCC(O)c3ccccc3)cc2)cs1 (centres undefined),inactive,–
COc1ccc([C@@H]2N[C@H](C(=O)O)Cc3c2[nH]c2ccccc32)cc1CN1CCN(c2ccccc2F)CC1,inactive,–
CC1NC(=O)CNC(=O)C(C(C)C)NC(=O)C2CCCN2C(=O)C(C(C)C)NC(=O)C(Cc2c[nH]c3ccccc23)NC1=O (centres undefined) (cyclo(GAWVPV); configuration not given here),inactive,–
CC(C)(C)c1cc(CN2CCN(CC(O)c3ccc(Cl)cc3)CC2)cc(C(C)(C)C)c1O (centres undefined),inactive,–
CC[C@@H](c1ccc(F)c(F)c1)n1c(C(=O)OC)c(-c2ccno2)[nH]c1=S,inactive,–
O=C(O)C[C@H]1CCC(=O)[C@@H]1C/C=C\CCOC1OC(CO)C(O)C(O)C1O (some centres undefined),inactive,–
N#Cc1ccc2[nH]c(O)c(-c3ccc(CN4CCOCC4)cn3)c2c1,inactive,–
C=Cc1cc(O)cc2nc(-c3ccc(O)c(F)c3)oc12,inactive,–
COc1ccc(C(OC2OC(CO)C(O)C(O)C2O)C(C)O)cc1 (centres undefined),inactive,–
CC1CCC2(C(=O)OC3OC(COC4OC(CO)C(O)C(O)C4O)C(O)C(O)C3O)CCC3(C)C(=CCC4C5(C)CCC(O)C(C)(C(=O)O)C5CCC43C)C2C1(C)O (centres undefined),–,6.67% [at 11.6 µM]
Cc1cc(N2CCCCC2)nc2ccccc12,inactive,–
C=CC1(C)CC2=CCC3C(C)(C(=O)O)CCCC3(C)C2CC1OC(C)=O (centres undefined),inactive,–
Cc1cc(Nc2ncc(Cl)c(Nc3ccccc3S(=O)(=O)C(C)C)n2)c(OC(C)C)cc1C1CCNCC1,inactive,–
CCn1c2ccccc2c2cc(CNC)ccc21,inactive,–

# — PubChem BioAssay (NCATS)
